Our source for the composite z-score values is PubChem BioAssay.

For the assay, the system named is PRMT1 (protein arginine N-methyltransferase 1). As to the kind of experiment: PRMT1 binders on small-molecule microarrays, primary screen, biochemical, small-molecule microarray, 635 nm fluorescence (AID 1088). Particulars: small-molecule microarray binding, higher = more signal.
As for `Cc1ccc(NN2C(C(O)c3c(F)cccc3Cl)C=CC3C(=O)N(C4CCCCC4)C(=O)C32)cc1` (stereo unspecified), the composite z-score worked out at 1.43.
As to `CC(C)N1C(=O)C[C@@](C(=O)O)(c2ccc([N+](=O)[O-])cc2)[C@H]1c1ccc(CO)cc1`, the composite z-score was determined as 1.01.
Take `CCCN1C(=O)[C@@]2(Cc3ccccc31)N=C(c1ccc(OCCCO)cc1)O[C@H]2c1ccccc1`: the composite z-score was 1.46.
Turning to `C=CCN1C(=O)[C@]2(CCS(=O)(=O)c3ccccc3)N=C(c3ccc(OCCCO)cc3)O[C@@H]2c2ccccc21`, the composite z-score is 1.54.
`C=CC[C@@]1(C(=O)NCCCOC)N=C(c2ccc(OCCCO)cc2)O[C@@H]1c1ccccc1`: the composite z-score is 1.24.
`COC(=O)c1c(CC[C@@H](CO)NC(=O)N2CCC[C@H]2Cn2cc(C3(O)CCCCC3)nn2)oc(C(C)=O)c1C(=O)OC`: the composite z-score worked out at 1.53.
Consider `COCC(=C=CC[C@H](O)c1ccc(OCCO)cc1)CCO`, for which the composite z-score turned out to be 1.18.
`C=CCNC(=O)[C@@H]1[C@H]2C(=O)O[C@H](c3ccccc3)[C@H](c3ccccc3)N2[C@H](c2ccccc2OCCO)[C@@]12C(=O)N(C(=O)OCCOC)c1ccc(C#CC3(O)CCCCCC3)cc12`: the composite z-score was 1.56.
The compound `COc1ccc([Si](C)(C)[C@@H]2[C@@H](CCO)O[C@]3(C(=O)N(Cc4ccccc4)c4ccc(N5C(=O)c6cccc7cccc5c67)cc43)[C@H]2C)cc1` showed a composite z-score of 0.473.
On to `C=CC[C@]1(C(=O)N2CCCCC2)N=C(c2ccc(OCCCO)cc2)O[C@H]1c1ccccc1CN=[N+]=[N-]`, for which the composite z-score is 1.54.
For the compound `COC(=O)C1(CC(C)C)C=C2C(=C(c3ccccc3)C(=O)C2C)CN1` (stereo unspecified), the composite z-score was -0.291.
In turn, `COc1ccc(CCNC(=O)[C@@H]2c3ccccc3C(=O)N(C3CCCCC3)[C@H]2c2ccc(CO)cc2)cc1` yielded a composite z-score of 0.399.
Turning to `CCCCCN1CC=CC23O[C@@H]4C=CCCOC(=O)C4[C@H]2C(=O)N(CCCCCCO)[C@@H]3C1=O` (stereo partly specified), the composite z-score is 0.812.
`CCOC(=O)C[C@H]1[C@H](OC(=O)c2ccc(-c3ccccc3)cc2)[C@@H](NC(=O)CC(C)C)c2cc(OCCCO)ccc2N1C(=O)c1ccc2ccccc2n1` displayed a composite z-score of -0.069.
As to `COC(=O)C(CC#Cc1ccc2c(c1)[C@]1(C(=O)N2)[C@H](c2ccc(O)cc2)N2[C@H](c3ccccc3)[C@H](c3ccccc3)OC(=O)[C@H]2[C@@H]1C(=O)NC[C@H](O)c1ccccc1)C(=O)OC`, the composite z-score was 1.55.
`COC(=O)[C@]1(CCS(=O)(=O)c2ccccc2)N=C(c2ccc(OCCCO)cc2)O[C@@H]1c1ccccc1N=[N+]=[N-]` yielded a composite z-score of 1.54.
Compound `O=C1C2C=CC(C(O)C3CC=CCC3)N(Nc3ccccc3)C2C(=O)N1c1ccccc1` (stereo unspecified) had a composite z-score of 1.24.
Compound `CCOC(=O)C[C@H]1[C@H](OC(=O)c2cc3ccccc3oc2=O)[C@@H](NC(=O)c2ccccc2)c2cc(OCCCO)ccc2N1C(=O)c1ccccc1` had a composite z-score of 0.58.
With `COc1ccc([Si](C)(C)[C@H]2[C@H](CC(=O)N3Cc4ccccc4C[C@H]3CO)O[C@@]3(C(=O)N(Cc4ccc(N5CCOC5=O)cc4)c4ccccc43)[C@@H]2C)cc1`, the composite z-score is 1.57.
`CC1CC/C=C\[C@H]2OC34C=CCN(C(C)C)C(=O)[C@H]3N(CCO)C(=O)[C@@H]4C2C(=O)O1` (stereo partly specified) registered a composite z-score of -0.138.
As to `COCCCNC(=O)[C@@H]1c2ccccc2C(=O)N(C(C)C)[C@H]1c1ccc(CO)cc1`, the composite z-score is -0.325.
The compound `COc1cccc(C)c1NC(=O)O[C@H]1[C@H](OC(=O)Nc2ccccc2-c2ccccc2)[C@H](OC(=O)Nc2ccccc2-c2ccccc2)[C@@H](OC)O[C@@H]1CO` returned a composite z-score of 1.54.
For `CC(C)c1ccc(NN2C(C(O)c3ccc(F)cc3)C=CC3C(=O)N(c4ccccc4)C(=O)C32)cc1` (stereo unspecified), the composite z-score is 1.47.
Compound `C#CCN(Cc1ccccc1Br)[C@H](/C=C/c1ccccc1)[C@@H](O)Cc1ccccc1` had a composite z-score of -0.384.
As for `[N-]=[N+]=Nc1ccccc1C[C@]1(C(=O)NCC(O)CO)COC(c2ccc(OCCCO)cc2)=N1` (stereo partly specified), the composite z-score worked out at 0.149.
`O=C1O[C@@H](c2ccccc2)[C@@H](c2ccccc2)N2[C@@H](c3ccc(OCCO)cc3)[C@]3(C(=O)Nc4ccc(C#CC5=CCCCC5)cc43)[C@@H](C(=O)NC[C@H](O)c3ccccc3)[C@H]12`: the composite z-score stood at 1.36.
As for `CCCC=C(CCC)[C@@H](NS(=O)(=O)c1ccc(C(F)(F)F)cc1)c1ccccc1`, the composite z-score was 0.907.
With `CCCCCCCCCC(O)C1C=CC2C(=O)N(c3ccccc3)C(=O)C2N1Nc1cc(OC)c(OC)c(OC)c1` (stereo unspecified), the composite z-score was found to be 0.619.
Take `O=C(c1ccccc1)N1C(=O)[C@]2(Cc3ccccc31)N=C(c1ccc(OCCCO)cc1)O[C@@H]2c1ccccc1`: the composite z-score turned out to be 1.54.
As for `CCCCC=C[C@@H](NC(=O)OCc1ccccc1Cl)c1ccccc1`, the figure is 1.48; as for `COc1cc(C(O)C2C=CC3C(=O)N(C)C(=O)C3N2Nc2ccccc2)cc(OC)c1OC` (stereo unspecified), 1.33.
The result for `C=CC[C@H](OC(=O)Nc1ccc(SC)cc1)c1ccc(O)c2ccccc12` reads 1.54; that for `[N-]=[N+]=Nc1ccccc1C[C@@]1(C(=O)N2CCOCC2)N=C(c2ccc(OCCCO)cc2)O[C@@H]1c1ccccc1`, 1.54; that for `COc1ccc(C(=O)Nc2ccc(CN3C(=O)[C@]4(O[C@H](CC(=O)N5Cc6ccccc6C[C@H]5CO)[C@@H]([Si](C)(C)c5ccc(OC)cc5)[C@@H]4C)c4ccccc43)cc2)cc1`, 1.56.
On to `C=CCNC(=O)[C@@H]1[C@H]2C(=O)O[C@H](c3ccccc3)[C@H](c3ccccc3)N2[C@H](c2ccc(O)cc2)[C@@]12C(=O)N(C(=O)OCCOC)c1ccc(C#CC3=CCCCC3)cc12`, for which the composite z-score was 1.49.
As for `C=CCOC(=O)[C@@]1(Cc2ccccc2)C[C@H]2CO[C@H](c3ccc(OC)cc3)N2C1=O`, the figure is 0.262.
